# Screens deposited in PubChem by National Center for Advancing Translational Sciences (NCATS).
# In the library only some 18% were active in any assay of this set; here they are far more common.
# LDHA block – inhibitors of human lactate dehydrogenase A | actives 0.15% (n = 480,000) | activity change, % (values are at about 110 or 230 µM) | P00338 | purified LDHA, NADH/diaphorase-resazurin fluorescence; stronger effect = lower value; in the data active = activity change below about -30%; inconclusive = mostly about -25% to -30%;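 also: plate controls were DMSO wells for no effect and wells without enzyme for full effect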
#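 Human LDH5 at 2 nM final in Tris HCl pH 7.4 with 0.06 mM NADH and 0.2 mM pyruvate, reacted 5 minutes at room temperature. Remaining NADH coupled via diaphorase/resazurin; resorufin fluorescence read at 0 and 20 minutes, normalized to enzyme-free and DMSO wells.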
# DT40 TDP1 CPT – growth inhibition of DT40 Tdp1-/-;hTDP1 cells with camptothecin (screen for TDP1 inhibitors) | chicken DT40 Tdp1-/-;hTDP1 cells + 20 nM CPT, ATP luminescence, 48 h | Potency, µM (top dose mostly 46.2 µM), without a hit: at the top dose activity change, negative = growth inhibition, hits mostly inhibitors | actives 12% (n = 420,000) | AID 686979; also: potency is read from the fitted curve at half-maximal effect; nearly all actives have a fitted effect of over 55% in size
#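 Chicken DT40 Tdp1-/- cells stably complemented with human TDP1 were seeded at 400 cells/well in medium containing 20 nM camptothecin, exposed to pin-transferred compounds, and grown at 37 °C for at least 48 hr. Viability was read as ATP luminescence.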
# RORgamma inh – ROR gamma (mouse) transcription inhibition | P51450 | Drosophila S2 Gal4-RORgamma UAS-luciferase reporter, 20 h | Potency, µM (titrated, usually from 53.6 µM), inactives show at the top dose activity change, negative = inhibition, hits mostly inhibitors | actives 5.4% (n = 310,000); also: potency is read from the fitted curve at half-maximal effect; nearly all actives have a fitted effect of over 60% in size
# Target sequence (P51450 whole entry, looked up, the tested form may be a part): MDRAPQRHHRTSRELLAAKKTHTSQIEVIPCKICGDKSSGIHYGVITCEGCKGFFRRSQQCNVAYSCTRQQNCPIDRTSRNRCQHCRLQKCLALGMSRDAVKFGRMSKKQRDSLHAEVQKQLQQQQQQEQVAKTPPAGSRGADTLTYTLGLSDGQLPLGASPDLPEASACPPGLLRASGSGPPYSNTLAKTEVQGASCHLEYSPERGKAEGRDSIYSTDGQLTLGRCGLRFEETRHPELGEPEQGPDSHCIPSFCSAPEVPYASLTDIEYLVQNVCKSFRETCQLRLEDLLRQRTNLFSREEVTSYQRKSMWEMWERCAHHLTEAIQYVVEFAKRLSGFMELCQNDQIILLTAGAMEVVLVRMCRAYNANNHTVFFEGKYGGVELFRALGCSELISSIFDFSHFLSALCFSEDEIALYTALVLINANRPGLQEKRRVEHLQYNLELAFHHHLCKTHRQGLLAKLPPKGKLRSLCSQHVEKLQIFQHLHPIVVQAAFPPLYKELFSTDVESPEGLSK
#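 ROR gamma transcriptional activity was tracked as Gal4-UAS luciferase output in stably transfected Drosophila Schneider cells, with compound added 1 hr before 700 uM copper sulfate induction and a 20 hr ambient-temperature incubation.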
# DT40 TDP1 no CPT – qHTS for Inhibitors of human tyrosyl-DNA phosphodiesterase 1 (TDP1): qHTS in cells in absence of CPT | Potency, µM (doses to about 46.2 µM), without a hit: at the highest dose activity change, negative = growth inhibition, most hits filed as inhibitors | AID 686978, 2013 | DT40 Tdp1-/- hTDP1 cells, no CPT, ATP luminescence, 48 h | actives 15% (n = 420,000); also: potency is read from the fitted curve at half-maximal effect; nearly all actives have a fitted effect of over 55% in size
#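 Growth of hTDP1-complemented DT40 Tdp1-knockout cells is measured by ATP luminescence after at least 48 hr compound exposure at 37 °C, with DMSO substituting for the 20 nM CPT used in the parallel screen.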
# VP16 counter – counter-screen for ROR gamma inhibitors: Gal4-VP16 reporter; Drosophila S2 Gal4-VP16 UAS-luciferase, luminescence, 20 h; Potency, µM (top dose mostly 53.6 µM), for inactives: at the highest dose activity, negative = inhibition, most hits filed as inhibitors; actives 3.5% (n = 310,000); AID 2546;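 also: Gal4-VP16 expression switched on by copper sulfate through the metallothionein promoter; potency is read from the fitted curve at half-maximal effect; nearly all actives have a fitted effect of over 50% in size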
# IL1B secr inh – inhibitors of inflammasome signaling (IL-1 beta secretion) | AID 743279 | actives 4.7% (n = 360,000) | THP-1 LPS/ATP IL-1B secretion, AlphaLISA, 16 h; stronger effect = lower value | activity change, % at 57.5 µM; in the data active = activity change below about -50%; inconclusive = mostly about -30% to -49%
#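 Secreted IL-1B measured by AlphaLISA bead assay after 16 h compound exposure of THP-1 cells; compounds (final up to 57.5 uM) added 1 h before LPS (250 ng/mL) and ATP (1.25 mM) stimulation; lower signal means less secretion.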
# The depositor's hits bear a star; ? = inconclusive; . = not tested or not shown. Unless noted, calls follow the shape of the dose curve; as a rule, active = well fitted curve in the direction sought with a large enough effect; inconclusive = small, poorly fitted or top-dose-only effect, or another doubt; inactive = no such curve, though single readings can be large; an effect the other way counts as inactive or inconclusive. Unless noted, % is scaled to controls: 0 for no effect and ±100 for the full control effect.
SMILES,LDHA block,DT40 TDP1 CPT,RORgamma inh,DT40 TDP1 no CPT,VP16 counter,IL1B secr inh
CCOc1ccc(C(=O)Nc2ccccc2N2CCOCC2)cc1,0,-27%,-19%,?,1%,-21
Cc1cc(CSc2ccccc2)ccc1NC(=O)c1ccc(C)c([N+](=O)[O-])c1,-7,-14%,-16%,18µM*,1%,53
Cc1ccc(S(=O)(=O)N2C[C@H]3N(C(=O)OC(C)C)N(C(=O)OC(C)C)C[C@H](OC(=O)NCc4ccccc4)[C@@]3(O)C2)cc1,0,21µM*,.,21µM*,.,-10
CC(=O)c1ccc(Nc2nc(C(N)CCc3ccccc3)cs2)cc1 (stereo not drawn),-4,?,.,16µM*,.,?
CCCCCCn1c(=O)n2n(c1=O)[C@@H]1CN(S(=O)(=O)c3ccc(C)cc3)C[C@]1(O)[C@@H](OC(=O)NCc1ccco1)C2,1,?,.,23µM*,.,?
COc1ccc(CN2CC3=C(C2=O)C(c2cc(OC)c(OC)c(OC)c2)NC(=O)N3)cc1 (stereo not drawn),3,.,.,.,.,.
O=C(Nc1ccccc1F)c1ccc2c(Cl)c3c(nc2c1)CCCC3,2,.,.,.,.,.
O=c1[nH]c2cc([N+](=O)[O-])ccc2c2ccccc12,-5,-17%,.,-21%,.,-3
CCCn1c(=NC(=O)CS(=O)(=O)c2ccccc2)sc2cc(S(C)(=O)=O)ccc21,-6,3%,.,-2%,.,-1
Cc1nnc(NC(=O)c2ccc3ccccc3c2)o1,1,?,0.11µM*,?,0.32µM*,-57*
CC(/C=N/n1cnnc1)=C\c1ccccc1,-2,-14%,25%,-8%,-5%,3
Cc1ccc(S(=O)(=O)NC2CC(C)(C)N(O)C(C)(C)C2)cc1,0,?,.,21µM*,.,19
O=C(CC(=O)c1ccc(Cl)cc1)c1ccc(Cl)cc1,-5,.,.,.,.,.
COc1cccc(CNC(=O)N2CCN(Cc3ccc(Cl)s3)CC2)c1,-3,.,.,.,.,.
COc1ccc(-c2cnnn2-c2ccc(NC(=O)c3ccc(S(=O)(=O)N4CCCCC4)cc3)cc2)cc1OC,-3,21µM*,13%,12µM*,0%,-22
COc1ccc(Cl)cc1CC=NNC(=O)c1cccc(C)c1O,-3,13µM*,.,13µM*,.,22
COc1ccc(/C=N/n2c(-c3cc(C)[nH]n3)n[nH]c2=S)cc1,0,12%,-36%,-1%,-15%,13
COc1cccc(C(=O)NCCN2C(=O)S/C(=C/c3cccs3)C2=O)c1OC,-2,-25%,?,?,-13%,-25
Cc1ccc(C2SCC(=O)N2Cc2ccccc2)cc1 (stereo not drawn),-6,?,7%,-15%,0%,6
Cc1cnc(C(=O)Oc2ccc(Cl)cc2Cl)cn1,1,.,.,.,.,.
COc1ccc(NC(=O)/C(Cl)=C(/Cl)S(=O)Cc2ccccc2)cn1 (stereo not drawn),-6,0.021µM*,1µM*,0.018µM*,1.1µM*,-103*
COC(=O)C1=C(C)N(Cc2ccccc2)C(=NCc2cc(OC)c(OC)c(OC)c2)N[C@H]1c1ccc(Br)cc1,-1,13µM*,37%,18µM*,-8%,?
CC(C)Sc1oc(-c2ccco2)nc1S(=O)(=O)c1ccc(F)cc1,3,?,?,?,-5%,-7
Cc1nc2ccccc2n1CCc1ccccc1,-5,?,11µM*,?,-4%,12
CC(=O)Nc1cccc(NC(=S)Nc2cccc(Cl)c2Cl)c1,-2,1%,15%,6%,-1%,-2
SMILES,LDHA block,DT40 TDP1 CPT,RORgamma inh,DT40 TDP1 no CPT,VP16 counter,IL1B secr inh
Cc1ccc(N(CC(=O)NCc2ccco2)C(=O)CNS(=O)(=O)c2ccc(F)cc2)c(C)c1,-1,-7%,4%,-15%,1%,-95*
O=C(C[N+]1(CC#Cc2ccccc2)CCCCC1)c1ccccc1,0,16µM*,1%,21µM*,3%,-21
CCCCCc1cc(=O)oc2c(C(CCN3CCCC3)c3cc(OC)c(OC)c(OC)c3)c(OC)cc(OC)c12 (stereo not drawn),1,5.8µM*,-3%,16µM*,-3%,-5
CC(C)Oc1ccc(CNC(=O)C2CCN(C(=O)N3CCOc4ccc(Cl)cc43)CC2)cc1,-1,6.5µM*,.,6.5µM*,.,.
CNc1ccc(/C=C/c2ccnc3ccccc23)cc1,1,11µM*,.,16µM*,.,.
COc1ccc(N2CCN(CCCNC(=O)c3cc(Nc4ccc(OC)cc4OC)nc4ccccc34)CC2)cc1,0,23µM*,.,21µM*,.,.
CCOc1cc(N2CCOCC2)c(OCC)cc1NC(=O)CN1CCN(Cc2ccc3c(c2)OCO3)CC1,-3,?,1%,?,-1%,14
CNC(=S)N1CCN(c2nc(-c3ccc(F)cc3)cs2)CC1,-2,?,.,?,.,-15
COc1cc(NC(=O)c2ccc([N+](=O)[O-])o2)ccc1NC(=O)c1ccco1,-1,0.65µM*,?,0.92µM*,?,-27
CC(C)CC(C)c1cc(N)nc2nc3ccccc3n12 (stereo not drawn),0,?,16µM*,?,-12%,70
CC(=O)C(Cc1ccc(Br)cc1)C(=O)c1ccccc1 (stereo not drawn),-2,.,.,.,.,.
CCN(C(=O)c1cnc(N2CCOCC2)c2ccccc12)c1cc(C)ccc1C,3,23µM*,.,?,.,.
COC(=O)c1ccc(NC(=O)c2nc3ccccc3nc2N2CCCC2)cc1,1,.,.,.,.,.
COc1ccc(S(=O)(=O)Nc2ccc3c(c2)N(C(=O)c2cccnc2)CC3)c(OC)c1,5,.,.,.,.,.
N#Cc1cn(CC(=O)NCc2ccc(F)cc2)c2ccccc12,-8,.,.,.,.,.
NC(=O)c1ccnc2c(O)cccc12,1,.,.,.,.,.
CC(C)C(C(=O)NC1CCCCC1)c1ccc(Cl)cc1 (stereo not drawn),-20,.,.,.,.,.
COc1cccc2c1OC1(C)CC2NC(=O)N1c1cccc(C(=O)Nc2ccc3c(c2)OCCO3)c1 (stereo not drawn),2,?,7%,18µM*,11%,10
O=C(COc1ccccc1C(=O)Nc1ccccc1)Nc1ccccc1Cl,1,?,.,?,.,.
COc1cc(SC)ccc1C(=O)NCCc1c[nH]c2ccccc12,-3,?,?,?,-7%,-65*
